Experimental data published in PubChem BioAssay (Tox21).
Results filed as inconclusive are left out. Values without a mark were called inactive. The call rests on the fitted dose curve.

Assay: qHTS assay to identify small molecule agonists of the NFkB signaling pathway - cell viability counter screen (AID 1159515); further: nearly all actives have a fitted effect of over 55% in size
Details: NFkB-bla ME-180 viability, CellTiter-Glo luminescence, 5 h; series mostly up to 61 µM; activity, negative = cytotoxic: at the top concentration
Description: National Center for Advancing Translational Sciences [NCATS]
NIH Chemical Genomics Center [NCGC]
U.S. Environmental Protection Agency [EPA]
National Institutes of Environmental Health Sciences [NIEHS]
National Toxicology Program [NTP]
U.S. Food and Drug Administration [FDA]
Transcription factors and their stimulated target gene expression play pivotal roles across many cellular processes including responses to environmental stimuli. Proper regulation of associated pathways is critical to maintain cell health and function. Constitutive activation of transcription factor pathways has been implicated in tumors as it may block cellular functions such as apoptosis and lead to invasion and metastasis. One important transcription factor that stimulates gene expression in response to cytokines, UV radiation, and other stimuli is nuclear factor-kappa B (NFkB). To measure activation of the NFkB pathway, the CellSensor NFkB-bla ME-180 cell line (Life Technologies, Carlsbad, CA) that stably expresses beta-lactamase reporter gene under the regulation of a NF-kB response element was used. This assay allows measurement of the NFkB pathway activity induced by compounds in a ME-180 cell line. This system quantitates NF-kB activity using a FRET-based assay system where beta-lactamase expression disrupts FRET, allowing for fluorescent measurement of activity. This cell line has been used to screen the Tox21 10K compound library and to identify compounds that induce the NFkB pathway activity. The cytotoxicity of the Tox21 compound library against the NFkB-bla ME-180 cell line was tested in parallel by measuring cell viability using the CellTiter-Glo assay in the same wells.
Tox21 Assay Protocol Summary:
NFkB-bla ME-180 cells were dispensed at 2,000 cells/6 uL of assay medium per well into black wall/clear-bottom 1536-well plates using a Multidrop Combi (ThermoFisher Scientific, Waltham, MA) dispenser. After the assay plates were incubated at 37 C and 5% CO2 for an overnight, 23 nL of compounds dissolved in DMSO, positive controls or DMSO only was transferred to the assay plate by a Pintool station (Kalypsys, San Diego, CA). The assay plates were incubated at 37 C and 5% CO2 for 5 hr. One uL of LiveBLAzer B/G FRET substrate (Life Technologies) was added using a Flying Reagent Dispenser (Aurora Discovery, San Diego, CA) and the plates were incubated at room temperature for 1.5 hr. Fluorescence intensity (405 nm excitation, 460 nm and 530 nm emissions) was measured using an Envision plate reader (PerkinElmer, Shelton, CT). For cytotoxicity, 3 ul/well of CellTiter-Glo reagent was added into the assay plates using an FRD. After 30 min incubation at room temperature, the luminescence intensity was measured using a ViewLux plate reader (PerkinElmer).
On the % scale 0 is the no-effect control and ±100 the full control effect.

Compared with `CC1=NN(c2ccc(C(=O)O)cc2)C(=O)C1`, `Cc1nc2ccccn2c(=O)c1CCN1CCC(C(=O)c2ccc(F)cc2)CC1` is lower in “activity, negative = cytotoxic” value: 12.1% for the first, -3.37% for the second.

Going from `C/C=C(\C)C(=O)OCCC(C)CCC=C(C)C` (stereo not given) to `CCCCCCCCCOC(C)=O`, the “activity, negative = cytotoxic” value rises from -0.244% to 10.1%.

Going from `C/C=C/C=C/CCCCCCCO` to `CCCCCCCCSCCO`, the “activity, negative = cytotoxic” value rises from -0.334% to 1.18%.

Going from `CO[Si](C)(OC)OC` to `C[Si]1(C)O[Si](C)(C)O[Si](C)(C)O1`, the “activity, negative = cytotoxic” value falls from -1.8% to -8.8%.

Going from `CC1C2CC(CC2C2CCCC(O)C2)C1(C)C` (stereo not given) to `NCC1CCCC(CN)C1` (stereo not given), the “activity, negative = cytotoxic” value falls from 10.3% to -3.07%.

Compared with `O=C(Nc1ccc([N+](=O)[O-])cc1)Nc1ccc([N+](=O)[O-])cc1`, `CC(=O)CC(c1ccc([N+](=O)[O-])cc1)c1c(O)c2ccccc2oc1=O` (stereo not given) is lower in “activity, negative = cytotoxic” value: 18.2% for the first, 0.172% for the second.

Going from `CCCCCCCCCCCC[N+](C)(C)CC(=O)[O-]` to `CCCCCCCCCCCCCCC[C@H](O)[C@@H](N)CO`, the “activity, negative = cytotoxic” value falls from -6.57% to -18.8%.

First: Cc1oc(C)c(C(=O)Nc2ccccc2)c1C
Second: CCC(=O)OC/C=C/c1ccccc1
The “activity, negative = cytotoxic” value of the first is lower: -0.634% for the first, 2.73% for the second.

First: CC(CCc1ccc2c(c1)OCO2)NN (stereo not given)
Second: CCOc1cc(N)c(Cl)cc1C(=O)NCC1CN(Cc2ccc(F)cc2)CCO1 (stereo not given)
The “activity, negative = cytotoxic” value of the first is higher: -0.238% for the first, -21.6% for the second.

First: CC(C)C(OC(=O)c1ccccc1)C(C)(C)COC(=O)c1ccccc1 (stereo not given)
Second: COCCOC(=O)C1=C(C)NC(C)=C(C(=O)OC/C=C/c2ccccc2)C1c1cccc([N+](=O)[O-])c1 (stereo not given)
The “activity, negative = cytotoxic” value of the first is higher: 12.7% for the first, 3.39% for the second.

First: Cc1cc(O)c2c(O)c3c(O)cccc3cc2c1
Second: CC(C)(O)c1ccccc1CC[C@@H](SCC1(CC(=O)O)CC1)c1cccc(/C=C/c2ccc3ccc(Cl)cc3n2)c1
The “activity, negative = cytotoxic” value of the first is higher: 3.85% for the first, -1.28% for the second.

Going from `O=C(CCCN1CCN(c2ccc(F)cc2)CC1)NC1c2ccccc2CSc2ccccc21` (stereo not given) to `COc1cc2c(N3CCN(C(=O)Nc4ccc(OC(C)C)cc4)CC3)ncnc2cc1OCCCN1CCCCC1`, the “activity, negative = cytotoxic” value falls from -2.6% to -16%.

First: CCCOCCOCCO
Second: CCCCC(CC)COC(=O)COc1ccc(Cl)cc1C (stereo not given)
The “activity, negative = cytotoxic” value of the first is lower: 0.312% for the first, 8.15% for the second.

Compared with `CCN(Cc1cccc(S(=O)(=O)O)c1)c1ccc(C(=C2C=CC(=[N+](CC)Cc3cccc(S(=O)(=O)[O-])c3)C=C2)c2ccccc2)cc1`, `O=S(=O)(c1ccccc1)c1ccc(Cl)cc1` is higher in “activity, negative = cytotoxic” value: -0.795% for the first, 2.37% for the second.

Going from `C[Si](NC1CCCCC1)(NC1CCCCC1)NC1CCCCC1` to `CN1Cc2cc(C(=O)N3CCC(C4CCNCC4)CC3)ccc2N[C@@H](CC(=O)O)C1=O`, the “activity, negative = cytotoxic” value rises from -9.31% to 1.07%.

First: Nc1ccc(Cl)cc1[N+](=O)[O-]
Second: NC(=O)Nc1ccc(Cl)cc1
The “activity, negative = cytotoxic” value of the first is lower: -11% for the first, 0.0658% for the second.

First: CO[C@H]1C=CO[C@@]2(C)Oc3c(C)c(O)c4c(O)c(c5c(c4c3C2=O)=NC2(CCN(CC(C)C)CC2)N=5)NC(=O)/C(C)=C\C=C/[C@H](C)[C@H](O)[C@@H](C)[C@@H](O)[C@@H](C)[C@H](OC(C)=O)[C@@H]1C
Second: CC1=CC(=O)CC(C)(C)C1(O)/C=C/C(C)=C\C(=O)O (stereo not given)
The “activity, negative = cytotoxic” value of the first is lower: -13.7% for the first, 8.87% for the second.

First: C=CC(=O)NCOCC(C)C
Second: CC(Cl)C(Cl)Cl (stereo not given)
The “activity, negative = cytotoxic” value of the first is lower: -2.13% for the first, 10.8% for the second.

Compared with `CC(N)CN` (stereo not given), `CC#N` is higher in “activity, negative = cytotoxic” value: -2.28% [at 78.8 µM] for the first, 0.255% [at 78.8 µM] for the second.

Compared with `CC(C)(C)C(=O)O`, `Cc1nc2ccccc2s1` is lower in “activity, negative = cytotoxic” value: 10.6% [at 78.8 µM] for the first, -1.13% [at 78.8 µM] for the second.
